Compound activity (PubChem BioAssay)
Shown are actives, neighbours in structure and some others; about 18% of the full set was active somewhere.
DT40 TDP1 CPT – qHTS for Inhibitors of human tyrosyl-DNA phosphodiesterase 1 (TDP1): qHTS in cells in presence of CPT | chicken DT40 Tdp1-/-;hTDP1 cells + 20 nM CPT, ATP luminescence, 48 h | Potency, µM (doses to about 46.2 µM), for inactives: at the top dose activity change, negative = growth inhibition, most hits filed as inhibitors | 420,000 tested, 12% active; note: potency is the fitted concentration of half-maximal effect; nearly all actives have a fitted effect of over 55% in size
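Chicken DT40 Tdp1-/- cells stably complemented with human TDP1 were seeded at 400 cells/well in medium containing 20 nM camptothecin, exposed to pin-transferred compounds, and grown at 37 °C for at least 48 hr. Viability was read as ATP luminescence.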
Six1-Eya2 inh – qHTS Assay for Inhibitors of the Six1/Eya2 Interaction | AID 651725, 2012 | Homeobox protein SIX1 (Homo sapiens) + Protein phosphatase EYA2 (Homo sapiens), … | activity change, % (concentration not given with the values) | AlphaScreen GST-Six1/His-Eya2 binding, biochemical; stronger effect = lower value | 360,000 tested, 0.56% active; in the data active = activity change below about -65%; inconclusive = mostly about -30% to -63%
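Compounds are tested against tagged Six1 and Eya2 proteins bridged by glutathione donor and nickel acceptor beads; after a one-hour incubation at 37 °C without light, AlphaScreen emission is recorded.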
IL-1B inflam inh – qHTS for Inhibitors of Inflammasome Signaling: IL-1-beta AlphaLISA Primary Screen; THP-1 LPS/ATP IL-1B secretion, AlphaLISA, 16 h; stronger effect = lower value; activity change, % at 57.5 µM; 360,000 tested, 4.7% active; in the data active = activity change below about -50%; inconclusive = mostly about -30% to -49%
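THP-1 cells pretreated 1 hr with compounds (up to 57.5 uM final), then stimulated with LPS (250 ng/mL final) plus ATP (1.25 mM final); secreted IL-1B measured by AlphaLISA after 16 hr, decreased signal indicating inhibition.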
TDP1 inh – qHTS Assay for Inhibitors of Tyrosyl-DNA Phosphodiesterase (TDP1). 350,000 tested, 0.28% active. AID 485290, 2010. Potency, µM (series often up to 130 µM), without a hit: top-dose activity change, negative = inhibition, usual class: inhibitors. recombinant TDP1, AlphaScreen DNA substrate cleavage; note: potency is the fitted concentration of half-maximal effect; nearly all actives have a fitted effect of over 40% in size
Target sequence (Q9NUW8 whole entry, looked up): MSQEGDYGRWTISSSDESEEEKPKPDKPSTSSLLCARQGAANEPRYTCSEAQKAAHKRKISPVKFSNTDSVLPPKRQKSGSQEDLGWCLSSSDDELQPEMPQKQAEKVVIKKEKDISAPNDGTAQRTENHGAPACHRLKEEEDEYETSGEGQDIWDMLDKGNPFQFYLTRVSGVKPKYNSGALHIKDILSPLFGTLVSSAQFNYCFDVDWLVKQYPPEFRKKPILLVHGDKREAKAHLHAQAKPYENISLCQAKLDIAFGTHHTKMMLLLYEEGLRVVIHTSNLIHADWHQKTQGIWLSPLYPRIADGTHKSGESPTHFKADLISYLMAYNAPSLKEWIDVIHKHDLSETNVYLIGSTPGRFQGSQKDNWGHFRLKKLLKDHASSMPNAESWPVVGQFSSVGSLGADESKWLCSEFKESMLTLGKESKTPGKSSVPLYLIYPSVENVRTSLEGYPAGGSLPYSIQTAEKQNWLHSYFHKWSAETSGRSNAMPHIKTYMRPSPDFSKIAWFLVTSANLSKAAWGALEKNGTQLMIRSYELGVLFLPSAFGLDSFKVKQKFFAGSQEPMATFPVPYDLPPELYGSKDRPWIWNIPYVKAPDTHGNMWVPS
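Signal: AlphaScreen proximity between streptavidin donor and anti-FITC acceptor beads on intact substrate. Reaction: Tdp1 1 nM, substrate 15 nM final, 5 min RT after 15 min compound preincubation.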
CtBP-E1A inh – qHTS Assay for Inhibitors of the CtBP/E1A Interaction. AlphaScreen GST-E1A/His-CtBP binding, 1536-well; stronger effect = lower value. 340,000 tested, 0.49% active. CtBP / adenovirus E1A interaction (AlphaScreen). activity change, % (no concentration beside the values); in the data active = activity change below about -65%; inconclusive = mostly about -30% to -63%
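In 5 uL wells, 23 nL compound meets equimolar GST-E1A and His-CtBP (5X stock 125 nM each) for 2 h, 37 °C. Beads (5X, 50 ug/mL) then 1 h, 37 °C, dark.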
DT40 TDP1 no CPT – qHTS for Inhibitors of human tyrosyl-DNA phosphodiesterase 1 (TDP1): qHTS in cells in absence of CPT | DT40 Tdp1-/- hTDP1 cells, no CPT, ATP luminescence, 48 h | Potency, µM (top dose mostly 46.2 µM), for the others: top-dose activity change, negative = growth inhibition, most hits filed as inhibitors | 420,000 tested, 15% active | AID 686978, 2013; note: potency is the fitted concentration of half-maximal effect; nearly all actives have a fitted effect of over 55% in size
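Cells were dispensed at 400 per well, compounds added by pin tool, plates incubated ≥48 hr at 37 °C, then CellTiter-Glo added for 30 min at room temperature before luminescence reading. Line: DT40 Tdp1-/- complemented with hTDP1; camptothecin omitted.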
An asterisk follows results filed as active; ? = inconclusive; · = not tested or not shown; [ ] = dose if it differs, or a comment. Unless noted, calls come from the whole dose curve; as a rule, active = well fitted curve in the direction sought with a large enough effect; inconclusive = small, poorly fitted or top-dose-only effect, or another doubt; inactive = no such curve, though single readings can be large; an effect the other way counts as inactive or inconclusive. % is set by controls: 0 for no effect and ±100 for the full control effect.

SMILES | DT40 TDP1 CPT | Six1-Eya2 inh | IL-1B inflam inh | TDP1 inh | CtBP-E1A inh | DT40 TDP1 no CPT
Cc1cc(C)cc(N(C(=O)c2ccccn2)C(C(=O)NC2CCCCC2)c2ccncc2)c1 (configuration not stated) | 15% | 3 | 11 | 3% | -4 | -8%
Cc1cc(Cl)n2c(nc3ccccc32)c1C#N | 0.41µM* | -2 | -100* | -3% | 0 | 0.46µM*
Cc1ccc(C)c(N2CCN(S(=O)(=O)c3ccc(-c4cc(C)no4)s3)CC2)c1 | ? | 0 | -1 | 1% | · | ?
Cc1cc(C)n(-c2nnc3n2N=C(c2ccccc2)CS3)n1 | -5% | 0 | 26 | 5% | 7 | -1%
COc1ccc(NC(=O)c2cccs2)cc1OC | -7% | -2 | -7 | 3% | -2 | -2%
Cc1ccc(O)c(NC(=O)c2ccc(Br)c(S(=O)(=O)N3CCCCC3)c2)c1 | 9.2µM* | · | · | -1%[12.3 µM] | · | 5.2µM*
COc1cc2[nH]c(=O)n(Cc3ccc(C(=O)N4CCN(c5cc(Cl)ccc5C)CC4)cc3)c(=O)c2cc1OC | 2.3µM* | · | · | 9% | · | 5.2µM*
COc1ccc(NS(=O)(=O)c2ccc3c(c2)NC(=O)CCS3)cc1Cl | 21µM* | 7 | -1 | 5% | · | 18µM*
COC(=O)c1sc(NC(=O)c2oc3ccccc3c2C)nc1C | ? | 0 | 23 | 4% | 9 | 3.7µM*
CCN(Cc1nc(-c2ccc(Cl)cc2)no1)CC1CCCO1 (configuration not stated) | -19% | 4 | -14 | 0% | 4 | ?
CCN(CC(=O)Nc1c(F)cccc1F)C(=O)c1cc([N+](=O)[O-])ccc1N1CCCCC1 | -17% | -2 | -13 | · | 4 | -24%
CCN(CC)S(=O)(=O)c1cc(NC(=O)c2ccc3c(c2)NC(=O)C(C)S3)ccc1C (configuration not stated) | 21µM* | -6 | -58* | 2% | 0 | 21µM*
CCOc1ccc(-n2c(SCC(N)=O)nc3c([nH]c4ccccc43)c2=O)cc1 | 13µM* | 23 | 52 | 3% | 1 | ?
Cc1ccc(-c2nn(CCC(=O)Nc3cccnc3)c(=O)c3ccccc23)cc1 | -29% | -2 | · | 3% | 3 | ?
Cc1cc(C)c(NC(=O)c2ccc3c(c2)NC(=O)C(C)S3)c(C)c1 (configuration not stated) | -29% | 3 | 14 | 3% | 0 | -15%
Cc1ccc(Cc2cnc(NC(=O)c3ccco3)s2)cc1 | -85% | -7 | 2 | 4% | 13 | ?
CCN(CC)c1ccc2c(-c3ccc(S(=O)(=O)O)cc3S(=O)(=O)[O-])c3ccc(=[N+](CC)CC)cc-3oc2c1 | ? | -67* | 28 | · | ? | 7.3µM*
CC(C)NC(=O)N1Cc2cc(C(=O)NC3CCC3)nc(-c3cccc(-c4cncnc4)c3)c2[C@H]1CCO | -24% | 1 | 0 | · | -2 | -29%
Cc1ccc(Sc2ncccc2/C=N/O)cc1 | -4% | -3 | -14 | -7% | -2 | -14%
CC1C=CC(C)C(C(=O)O)C1C(=O)O (configuration not stated) | -7% | ? | 0 | · | -15 | -3%
Cc1cc(C)cc(Nc2ncnc3c2nc2n3CCCC2)c1 | 9.2µM* | · | · | -5% | · | 9.2µM*
CC1CCCCN1CCNC(=O)c1ccc(Cn2c(SCc3ccccc3)nc3cccnc32)cc1 (configuration not stated) | ? | · | · | 6% | · | ?
Cc1csc2nc(O)c(C(=O)NC3CCCCCC3)c(=O)n12 | ? | 5 | 17 | 6% | 0 | 5.2µM*
COc1ccc(OC)c(N(C)S(=O)(=O)c2ccc3c(c2)NC(=O)CC(=O)N3)c1 | 0% | · | · | 1% | · | -11%
CCOc1ccc2[nH]cc(S(=O)(=O)c3ccc(F)cc3)c(=O)c2c1 | 9.2µM* | -5 | 30 | 4% | -1 | 9.2µM*
SMILES | DT40 TDP1 CPT | Six1-Eya2 inh | IL-1B inflam inh | TDP1 inh | CtBP-E1A inh | DT40 TDP1 no CPT
Cc1ccc(C)c(NS(=O)(=O)c2ccc(OCC(=O)NCc3ccccn3)cc2)c1 | -5% | 1 | 14 | 6% | 0 | ?
CCn1cc(C(=O)N2CCN(c3cc(Cl)ccc3C)CC2)c2cc(OC)c(OC)cc2c1=O | 12µM* | · | · | 11% | · | ?
O=C(Nc1cccc(C(F)(F)F)c1)C1CCN(S(=O)(=O)c2ccc(N3CCCC3=O)cc2)CC1 | 2.6µM* | 2 | -19 | 2% | -9 | 2.1µM*
O=C(NC(=S)Nc1ccccn1)c1ccc(-c2ccccc2)cc1 | 21µM* | -13 | -29 | 7% | -7 | 18µM*
Cn1nc(C(F)(F)F)c(C#N)c1N1CCN(c2ccc(F)cc2)CC1 | ? | 10 | -12 | -2% | 4 | 21µM*
Nn1c(-c2ccc(F)cc2)nc2ccccc2c1=O | 2% | -16 | ? | · | -16 | 0%
Cc1ccc(Nc2cc(-c3ccccc3)nc3ncnn23)cc1 | ? | -1 | -56* | · | 2 | ?
CCSc1nnc(NC(=O)C(Cc2ccccc2)n2cccc2)s1 (configuration not stated) | -23% | -4 | -12 | 5% | 0 | -16%
CC1CCC2(CC1)NC(=O)N(CC(=O)Nc1cccc(S(=O)(=O)N(C)c3ccccc3)c1)C2=O (configuration not stated) | 18µM* | -4 | ? | · | 17 | 29µM*
COC(=O)c1ccc(Cn2c(C)c(C(=O)NCc3ccco3)sc2=O)o1 | -22% | 0 | -56* | · | -18 | -30%
CCc1cccc(CC)c1NC(=O)c1cccc(N)c1 | ? | 5 | -3 | 1% | -2 | -16%
COc1ccc(-n2cc(CNCCN3CCOC3=O)c(-c3ccccc3Cl)n2)cc1 | ? | 1 | 7 | · | 3 | -16%
CCCCNC(=O)CNC(=O)c1nn(-c2ccc(OC)c(OC)c2)c(=O)c2ccccc12 | -24% | -2 | 2 | · | 1 | ?
